KCNQ2 pot – enhances the rat KCNQ2 potassium channel; 310,000 tested, 0.54% active; B-score at 10 µM; CHO-K1 KCNQ2, FluxOR thallium flux fluorescence; active compounds read high; O88943;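 active = fluorescence ratio B-score at least 3 SD of library B-scores, with initial fluorescence B-score within 3 of them, cut at about 5.3 in these data; same plate scores as AID 2156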;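 also: B-score of peak minus minimum over baseline fluorescence ratio after K+ and Tl+ stimulus; positive B-score means potentiation of KCNQ2 with more thallium influx and brighter signal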
KCNQ2 block – KCNQ2 (rat) channel inhibition; CHO-K1 KCNQ2, FluxOR thallium flux, 20 min; active compounds read low; B-score at 10 µM; 310,000 tested, 1.1% active;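 active = fluorescence ratio B-score at most minus 3 library SDs, with starting brightness B-score within 2 library SDs, cut at about -5.5 in these data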
Kir21 confirm – confirmation of mouse Kir2.1 potassium channel inhibitors; Tl flux remaining, % of negative control (active compounds read low), % at 10 µM; shares compounds with KCNQ2 pot; Kir2.1-expressing cells, FluxOR thallium flux fluorescence; active compounds read low; 2,300 tested, 41% active;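 active = Primary-screen hit whose thallium flux fell at least 3 control SD below untreated wells in both duplicates, with normal baseline fluorescence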;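 also: 0% = blank wells without stimulus and 100% = stimulated no-compound controls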
HEK293 ctr – counter-screen for Kir2.1 inhibitors: effect in parental HEK293 cells; 2,300 tested, 19% active; AID 2105; shares compounds with KCNQ2 pot; FluxOR thallium flux fluorescence; 0% = unstimulated blank wells; FluxOR signal as % of negative control (100 = no effect), % at 10 µM;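 active = dye signal at least 3 control SD above or below untreated wells in both duplicates, raw fluorescence within 3, either direction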;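 also: percent is based on the flux ratio of peak minus minimum fluorescence over baseline F0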
CHO-K1 ctr – parental CHO-K1 activity in KCNQ2 potentiator counter-screen; 1,200 tested, 43% active; activity increase over 3SD of controls, % at 10 µM; shares compounds with KCNQ2 pot; parental CHO-K1 cells, FluxOR thallium flux fluorescence; zero = vehicle mean+3SD, 100% = vehicle-minus-blank window;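 active = signal rise of at least 3 SD above the untreated control mean, in both duplicate wells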;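 also: counter screen of KCNQ2 potentiator hits so any rise reflects channel-independent effects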
KCNQ1 pot spec – human KCNQ1 counter-target activity of KCNQ2 potentiators | activation over 3SD threshold, % at 10 µM | shares compounds with KCNQ2 pot | CHO KCNQ1 stable, FluxOR thallium flux fluorescence; beyond 3SD, as % of vehicle-control signal | 1,200 tested, 28% active;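 active = fluorescence ratio rise of at least 3 SD of vehicle wells above their mean, in both replicate wells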;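 also: 0% = vehicle mean plus 3 SD and 100% = vehicle minus unstimulated blank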
KCNQ2 pot conf – confirmation of rat KCNQ2 potassium channel potentiators | shares compounds with KCNQ2 pot | potentiation, less the hit threshold, % at 10 µM | CHO-KCNQ2 cells, FluxOR thallium flux fluorescence | 1,200 tested, 68% active;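 active = fluorescence ratio rising 3 SD or more over the vehicle control mean in both replicates, plus primary screen hit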;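 also: peak minus minimum thallium fluorescence divided by baseline after K/Tl stimulus; 0% = vehicle mean plus 3 SD and 100% = vehicle minus unstimulated blank difference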
Kir2-1 sel – tests whether KCNQ2 potentiators also affect mouse Kir2.1. shares compounds with KCNQ2 pot. HEK293 Kir2.1, FluxOR thallium flux fluorescence. activity over 3SD threshold, % at 10 µM. 1,200 tested, 2% active;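 active = fluorescence ratio rise of at least 3 SD above the vehicle-control mean, seen in both replicates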;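 also: 0% = vehicle mean plus 3 SD and 100% = vehicle minus no-stimulus blank window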
KCNQ2 W236L MoA – KCNQ2 potentiators acting on retigabine-insensitive rat KCNQ2 W236L mutant; AID 2558; CHO KCNQ2-W236L, automated patch clamp current; current increase over 3SD of negative controls (%), active compounds read high, % at 25 µM; 940 tested, 10% active; shares compounds with KCNQ2 pot;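 active = current increase at least 3 SD of the untreated controls above them in both duplicate recordings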
Target sequence (O88943 whole entry W236L, looked up): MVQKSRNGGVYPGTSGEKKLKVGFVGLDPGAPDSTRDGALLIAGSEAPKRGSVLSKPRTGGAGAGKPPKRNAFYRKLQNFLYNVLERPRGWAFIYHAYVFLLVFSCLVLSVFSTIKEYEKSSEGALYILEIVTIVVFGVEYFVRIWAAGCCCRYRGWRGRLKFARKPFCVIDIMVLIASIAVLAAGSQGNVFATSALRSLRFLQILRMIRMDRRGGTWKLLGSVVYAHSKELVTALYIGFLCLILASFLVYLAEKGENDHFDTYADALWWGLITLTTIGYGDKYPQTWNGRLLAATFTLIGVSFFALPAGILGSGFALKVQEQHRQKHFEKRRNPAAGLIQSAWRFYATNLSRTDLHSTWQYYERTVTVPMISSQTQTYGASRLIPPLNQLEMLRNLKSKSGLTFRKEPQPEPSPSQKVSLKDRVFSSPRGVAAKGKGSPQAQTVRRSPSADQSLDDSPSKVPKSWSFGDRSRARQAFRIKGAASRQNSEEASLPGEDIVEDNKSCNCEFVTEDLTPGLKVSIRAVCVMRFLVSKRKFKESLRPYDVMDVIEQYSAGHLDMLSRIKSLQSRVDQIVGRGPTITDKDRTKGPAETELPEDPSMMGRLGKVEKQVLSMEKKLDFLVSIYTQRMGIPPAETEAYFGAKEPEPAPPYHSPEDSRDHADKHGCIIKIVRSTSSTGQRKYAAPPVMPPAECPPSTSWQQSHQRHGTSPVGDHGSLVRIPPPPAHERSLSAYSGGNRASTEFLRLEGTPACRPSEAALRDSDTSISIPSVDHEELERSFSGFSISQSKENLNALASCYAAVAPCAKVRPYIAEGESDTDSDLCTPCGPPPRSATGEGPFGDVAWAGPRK
Starred values were filed as active, the others as inactive; i = inactive; nt = no result given. Compounds with a hit are over-represented: about 1.6% of the library has one in this group of screens.

SMILES | KCNQ2 pot | KCNQ2 block | Kir21 confirm | HEK293 ctr | others
CN[C@@H]1CC[C@H](c2ccc(Cl)c(Cl)c2)c2ccccc21 | nt | i | 47.0%* | i
O=c1c(O)c(-c2cccs2)oc2ccc(Cl)cc12 | 14.5 | i | i | i | CHO-K1 ctr=-18.1;KCNQ1 pot spec=-16.5;KCNQ2 pot conf=70.4*;Kir2-1 sel=-29.1;KCNQ2 W236L MoA=24.4%*
CCOc1ccc(C(C)NC(=S)NCc2ccc(F)cc2)cc1 (stereo not given) | 2.88 | i | nt | nt
Cc1cc(C)cc(OCC(=O)NN2Cc3ccccc3C2=N)c1 | 1.13 | i | nt | nt
CCOC(=O)c1c(CSc2cccs2)n(C)c2cc(Br)c(O)c(CN(C)C)c12 | nt | i | nt | nt
Cc1onc(-c2ccccc2)c1C(=O)OCC(=O)Nc1ccc2c(c1)OCO2 | nt | i | nt | nt
Cc1ccc2cc(CCNC(=O)c3ccc4c(c3)OCO4)c(=O)[nH]c2c1C | nt | i | nt | nt
COc1ccc(CNCCC(c2ccc(OC)cc2)c2ccccc2OC)cc1 (stereo not given) | nt | i | 38.5%* | i
COCCn1c(SCc2cccc([N+](=O)[O-])c2)nc2ccccc2c1=O | nt | i | nt | nt
CCNC(=O)COC(=O)c1cc(S(=O)(=O)N2CCCc3ccccc32)ccc1Cl | 0.6 | i | nt | nt
O=S(=O)(c1ccc(F)cc1)N1CCCc2ccccc21 | nt | i | 71.0%* | i
CN(C(=O)Nc1ccccc1)C1CCCCC1 | 0.2 | i | nt | nt
CCCCN(C(=O)C1CC1)C1CCS(=O)(=O)C1 (stereo not given) | 1.41 | i | nt | nt
Cc1ccc(/C=C/C(=O)N2CC(C)CC(C)C2)o1 (stereo not given) | 6.21* | i | i | i | CHO-K1 ctr=-6.9;KCNQ1 pot spec=-7.0;KCNQ2 pot conf=-1.0;Kir2-1 sel=-38.0;KCNQ2 W236L MoA=i
COc1ccc(C2CC(c3cccs3)=NN2S(C)(=O)=O)cc1 (stereo not given) | 0.71 | i | nt | nt
S=C(NCc1ccc2c(c1)OCO2)NC1CCN(Cc2ccccc2)CC1 | 1.03 | i | 39.5%* | 125.5%*
O=C(NCC(=O)N1CCN(c2ccccc2O)CC1)c1ccccc1 | 0.03 | i | nt | nt
C=CCc1cc(OC)ccc1OCCOCCN1CCc2ccccc2C1 | nt | i | 18.0%* | i
Cc1cccc(Nc2nc(N3CCOCC3)nc(N3CCOCC3)n2)c1 | 0.48 | i | nt | nt
CCOc1ccc(CN(C)c2nc(-c3cccnc3)nc3ccccc23)cc1OC | 0.44 | i | nt | nt
CN(C)CCNC(=O)CNC(=S)N(CCCN1CCOCC1)Cc1cccs1 | nt | i | nt | nt
Cc1cccc(N2CCN(C(=O)CNC(=O)c3cccc([N+](=O)[O-])c3)CC2)c1C | nt | i | i | i
Cc1ccccc1-n1ncc2c1CC(C)(C)CC2NC(=O)c1cn[nH]c1C (stereo not given) | nt | i | nt | nt
CCCCCCCCCn1c2c(c(=N)c3c1CCC3)CCCC2 | 18.9* | i | 9.0%* | i | CHO-K1 ctr=39.0*;KCNQ1 pot spec=-3.6;KCNQ2 pot conf=-87.6;Kir2-1 sel=-114.5;KCNQ2 W236L MoA=i
Cc1ccc(OCC(O)CNCc2ccc(F)cc2)cc1 (stereo not given) | 0.29 | i | 27.0%* | i
Cc1ccc(N2N=C(C(=O)O)CCC2=O)cc1Cl | 0.72 | i | nt | nt
O=C(CN(Cc1ccccc1)S(=O)(=O)c1ccc(F)cc1)NCCC1=CCCCC1 | nt | i | nt | nt
COC(=O)c1cn(CCOc2ccccc2)c2ccccc12 | nt | i | nt | nt
O=C(CCNS(=O)(=O)c1ccc(OC(F)(F)F)cc1)N1CCN(C/C=C/c2ccccc2)CC1 | 2.87 | i | nt | nt

High-throughput results from PubChem.
